Assay results reported in PubChem BioAssay (NCI).
Compounds without any hit were thinned out: in the full panel of roughly 83,000, 20% have a hit.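 96-well plates, one dose, 48 hours. Percent growth reported; active if below 10.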 A number with no mark means an inactive call. Calls of active or inactive are those of the source.

tested on: DU-145 prostate; assay: NCI-60 one-dose screen, 48 h (100 = growth as untreated, 0 = no growth, -100 = all killed); details: 10 µM

Row | SMILES | growth
1 | CCCCCCCCCCCC(=O)NCCCN(C)C | 107%
2 | Nc1ccc(C2=CC(c3ccc(Cl)cc3)N3C=CSC3=N2)cc1 (centres undefined) | -44.6% (active)
3 | CC(=O)n1nc(C(=O)OC(C)(C)C)c2cc(F)c(F)cc21 | 102%
4 | COC(=O)c1c(C)nc(Nc2nc3ccccc3s2)nc1-c1ccc(Cl)cc1Cl | 113%
5 | O=C(O)CCCCSCCCCC(=O)O | 120%
6 | COc1cc(-c2nc3ccc(C)cc3[nH]2)ccc1OCC(=O)N=Nc1c(O)[nH]c2ccccc12 | 2.84% (active)
7 | CC1=CSC2=NC(c3ccc(Cl)c(Cl)c3)=CC(c3ccc(Cl)cc3)N12 (centres undefined) | 20.5%
8 | COc1ccc(Nc2ccnc(N3CCN(c4ccnc5cc(Cl)ccc45)CC3)n2)cc1 | 15.6%
9 | Cn1cnc([N+](=O)[O-])c1/C=C1\Oc2ccc(Cl)cc2C1=O | 94.2%
10 | CCOC(=O)Cn1nnc(-c2ccc(OCc3ccccc3F)cc2)n1 | 103%
11 | COc1ccc(/C(CS(=O)(=O)c2ccccc2)=N\O)cc1 | 119%
12 | COc1ccc(S(=O)(=O)Nc2cc(/C=C\c3cc(OC)c(OC)c(OC)c3)ccc2OC)cc1 | -12.8% (active)
13 | COc1ccc2nc(C)cc(Nc3ccc(Cl)cc3)c2c1 | 102%
14 | COc1cc(-c2nc3ccc(C)cc3[nH]2)ccc1OCc1nnc(-c2ccc(CC(C)C)cc2)o1 | 101%
15 | Cc1noc(C)c1-c1ccc2nc(NC(=O)[C@H]3CCN(C#N)C3)cn2c1 | 89.7%
16 | COc1ccc(COC(=O)CC(C)C)cc1 | 107%
17 | Cc1ccc(-n2nnc3c(sc4ccccc43)c2=O)cc1 | 33.7%

Row | SMILES | growth
18 | Nc1ccn([C@@H]2O[C@H](COP(=O)(O)O[C@@H]3C[C@H](n4cc(F)c(=O)[nH]c4=O)O[C@@H]3COP(=O)(O)O[C@@H]3C[C@H](n4cc(F)c(=O)[nH]c4=O)O[C@@H]3COP(=O)(O)O[C@@H]3C[C@H](n4cc(F)c(=O)[nH]c4=O)O[C@@H]3COP(=O)(O)O[C@@H]3C[C@H](n4cc(F)c(=O)[nH]c4=O)O[C@@H]3COP(=O)(O)O[C@@H]3C[C@H](n4cc(F)c(=O)[nH]c4=O)O[C@@H]3COP(=O)(O)O[C@@H]3C[C@H](n4cc(F)c(=O)[nH]c4=O)O[C@@H]3COP(=O)(O)O[C@@H]3C[C@H](n4cc(F)c(=O)[nH]c4=O)O[C@@H]3COP(=O)(O)O[C@@H]3C[C@H](n4cc(F)c(=O)[nH]c4=O)O[C@@H]3COP(=O)(O)O[C@@H]3C[C@H](n4cc(F)c(=O)[nH]c4=O)O[C@@H]3COP(=O)(O)O[C@@H]3C[C@H](n4cc(F)c(=O)[nH]c4=O)O[C@@H]3COP(=O)(O)OCCOCCOCCOCCOCCOCCO)[C@H](O)C2O)c(=O)n1 (some centres undefined) | 41.6%
19 | COc1ccc(-c2nnc(COc3ccc(NC(=O)Nc4cccc(C(F)(F)F)c4)cc3F)o2)cc1 | 71.9%
20 | Fc1ccc(Nc2ccnc(N3CCN(c4ccnc5cc(Cl)ccc45)CC3)n2)cc1 | 77%
21 | CCOC(=O)c1cc(-c2ccccc2)nc(N)n1 | 107%
22 | CC1(CO)CCCC12OCCO2 (centres undefined) | 117%
23 | CCc1c(C)[nH]c(=O)c(C(N)=O)c1C#N | 115%
24 | CCOc1ccc2c(c1)CC[C@@H]1[C@@H]2CC[C@]2(C)[C@@H](O)[C@@H](O)C[C@@H]12 | 108%
25 | COc1ccc(OC)c([N+](=O)[O-])c1C=O | 116%
26 | CCOC(=O)Nc1ccc2c(c1)C(=O)N(CC)c1ccccc1O2 | 7.48% (active)
27 | Cc1ccc(C)c2c1sc1nc3n[nH]c(N)c3c(=N)n12 | 111%
28 | c1ccc(CC(NCCNC(Cc2ccccc2)c2ccccc2)c2ccccc2)cc1 (centres undefined) | 15.7%
29 | Cc1ccc2nc(-c3ccc(OCC(=O)N=Nc4c(O)[nH]c5ccccc45)cc3)[nH]c2c1 | 73.3%
30 | COc1ccc2c(=O)cc(C(Cl)(Cl)Cl)oc2c1 | 0.575% (active)
31 | c1ccc(OCCC[P+](c2ccccc2)(c2ccccc2)c2ccccc2)cc1 | 21.4%
32 | COc1cc(CSc2nc3ccc(C)cc3c(=O)n2Cc2ccccc2)cc(OC)c1OC | 9.78% (active)
33 | C[N+]1=C(/C=C/c2ccc(I)cc2)C(C)(C)c2ccccc21 | 104%
34 | COc1ccccc1S(=O)(=O)Nc1ccc2c(c1)CN(C)C(=O)N2 | 77.8%
